# Screening results: PubChem, National Center for Advancing Translational Sciences (NCATS)
# Rows were chosen to be rich in hits. Some 19% of all compounds tested hit in one or more screens of this group.
# HT1080NT lethal – kills 2HG-producing HT-1080-NT fibrosarcoma cells; 360,000 tested, 1.6% active; Potency, µM (doses to about 46.1 µM), for the others: top-dose activity, negative = less viability, most hits filed as cytotoxic; HT-1080-NT fibrosarcoma viability, CellTiter-Glo ATP luminescence, 48 h;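 further: NT is the 2HG producing partner of a matched IDH1 knockdown line; potency means the concentration at half of the fitted maximal effect; 0% = DMSO-treated cells and -100% = media-only wells without cells; nearly all actives have a fitted effect of over 55% in size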
#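 Toxicity toward the 2HG-producing NT line was scored as %Activity, normalised to DMSO and no-cell wells, from CellTiter-Glo luminescence after 48 hours' treatment.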
# HT1080 IDH1KD tx – kills HT-1080 cells with IDH1 knockdown. HT-1080 IDH1 knockdown viability, ATP luminescence, 48 h. Potency, µM (doses to about 46.1 µM), for inactives: at the highest dose activity, negative = toxicity, usual class: cytotoxic. 360,000 tested, 2% active;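 further: potency means the concentration at half of the fitted maximal effect; 0% = DMSO wells and -100% = cell-free medium wells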
#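 Using the IDH1-knockdown HT-1080 line run in the same batch and compound series as the NT line, viability after 48 h at 37 °C was determined by CellTiter-Glo luminescence and expressed as % activity.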
# DT40 TDP1 CPT – growth inhibition of DT40 Tdp1-/-;hTDP1 cells with camptothecin (screen for TDP1 inhibitors); chicken DT40 Tdp1-/-;hTDP1 cells + 20 nM CPT, ATP luminescence, 48 h; Potency, µM (titrated, usually from 46.2 µM), inactives show at the highest dose activity change, negative = growth inhibition, most hits filed as inhibitors; 420,000 tested, 12% active; AID 686979; further: potency means the concentration at half of the fitted maximal effect; nearly all actives have a fitted effect of over 55% in size
#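 Chicken DT40 Tdp1-/- cells complemented with human TDP1, 400 cells/well, exposed to compounds plus 20 nM camptothecin for at least 48 h at 37 C; viability read as ATP content by CellTiter-Glo luminescence.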
# IL1B secr inh – blocks inflammasome-driven IL-1 beta release | THP-1 LPS/ATP IL-1B secretion, AlphaLISA, 16 h; hits give low values | activity change, % at 57.5 µM | 360,000 tested, 4.7% active; in the data active means activity change below about -50%; inconclusive means mostly about -30% to -49%
#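 Secreted IL-1B measured by AlphaLISA bead assay after 16 h compound exposure of THP-1 cells; compounds (final up to 57.5 uM) added 1 h before LPS (250 ng/mL) and ATP (1.25 mM) stimulation; lower signal means less secretion.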
# TDP1 cell noCPT – qHTS for Inhibitors of human tyrosyl-DNA phosphodiesterase 1 (TDP1): qHTS in cells in absence of CPT; AID 686978, 2013; DT40 Tdp1-/- hTDP1 cells, no CPT, ATP luminescence, 48 h; Potency, µM (series often up to 46.2 µM), for inactives: top-dose activity change, negative = growth inhibition, usual class: inhibitors; 420,000 tested, 15% active; further: potency means the concentration at half of the fitted maximal effect; nearly all actives have a fitted effect of over 55% in size
#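 Cells were dispensed at 400 per well, compounds added by pin tool, plates incubated ≥48 hr at 37 °C, then CellTiter-Glo added for 30 min at room temperature before luminescence reading. Line: DT40 Tdp1-/- complemented with hTDP1; camptothecin omitted.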
# Numbers without * were called inactive; ? = inconclusive; nt = no result shown; [ ] = remark or other dose. Unless noted, the call rests on the fitted dose curve; in most records, active means well fitted curve in the direction sought with a large enough effect; inconclusive means small, poorly fitted or top-dose-only effect, or another doubt; inactive means no such curve, though single readings can be large; an effect the other way counts as inactive or inconclusive. Unless noted, on the % scale 0 is the no-effect control and ±100 the full control effect.
SMILES,HT1080NT lethal,HT1080 IDH1KD tx,DT40 TDP1 CPT,IL1B secr inh,TDP1 cell noCPT
COc1ccc(N2CCN(C(=O)CNC(=O)Cc3ccc(Cl)cc3)CC2)cc1,?,21µM*,5.2µM*,0,5.8µM*
COc1cccc(N2CCN(C(=O)c3cc4c(s3)-c3c(C)cccc3OC4)CC2)c1,nt,nt,?,nt,23µM*
CCCCCCCNC(=O)C1(CC2CC(c3ccc(Cl)cc3)=NO2)CCN(C(=O)OC(C)(C)C)CC1 (centres undefined),1%,12%,?,-10,21µM*
Cc1cc(=O)oc2cc(OCC(=O)NCCc3c[nH]c4ccc(F)cc34)ccc12,5%,13%,-18%,-25,13%
COc1ccc2nc(N(CCN(C)C)C(=O)c3ccc4c(c3)OCCO4)sc2c1,0%,3%,6%,-10,8%
COc1ccc(CC(N)c2csc(NC(=O)Nc3ccc(OC)cc3)n2)cc1 (centres undefined),23µM*,?,21µM*,-50*,16µM*
CCCCC/C(C=O)=C\c1ccccc1,nt,nt,-7%,nt,4%
O=S(=O)(NCCc1csc2nc(-c3ccc(Cl)cc3)nn12)c1ccc2c(c1)OCCO2,nt,nt,15µM*,nt,9.2µM*
COc1ccccc1OCC(=O)NCC1CCCN(C(=O)c2cccc(C)c2)C1 (centres undefined),3%,-1%,-22%,11,?
COc1ccc(NC(NC(=O)c2ccc(OC)cc2)C(Cl)(Cl)Cl)cc1 (centres undefined),4%,-19%,?,-78*,?
O=C(NCc1ccccc1)c1ccc2c(=O)[nH]c3c(C(=O)NCC4CCCO4)sc(=S)n3c2c1 (centres undefined),-4%,0%,-16%,25,?
NC(=O)NNC(=S)Nc1cccc2ccccc12,7%,-1%,-5%,13,6%
Cc1ccn2cc(CCNC(=O)CC3CCCCC3)nc2c1,1%,7%,14%,-3,7%
COC(=O)Cn1c(=NC(=O)c2cc(OC)cc(OC)c2)sc2cc(OC)ccc21,5%,13%,?,18,?
Cc1ccc(-c2csc(-c3ccncc3)n2)cc1,5%,0%,3%,31,7%
Cc1ccc(C(=O)N2CCc3cc4c(cc3C2C)OCCCO4)cc1 (centres undefined),?,?,23µM*,-16,?
COc1ccc(C(N)c2csc(Nc3ccc(C(=O)c4ccccc4)cc3)n2)cc1 (centres undefined),?,?,?,-28,?
COc1ccc(N2C(=O)CSC23CCC(C(C)(C)C)CC3)cc1 (centres undefined),-2%,4%,?,-2,18µM*
CCCC#Cc1cnc2c(c1)C(=O)N([C@H](C)CO)C[C@H](C)[C@@H](CN(C)C(=O)CCN1CCCCC1)O2,-3%,-5%,-29%,?,?
CC(=O)c1ccccc1NC(=O)COC(=O)C1CCCN1S(=O)(=O)c1ccccc1F (centres undefined),2%[9.24 µM],-11%,-17%,26,11%
COc1cc(OC)c(NC(=O)CCc2nc(-c3ccc(C)cc3)no2)cc1Cl,-3%,-7%[9.24 µM],18µM*,-3,23µM*
Cc1ccc(C(=O)C[n+]2ccc3ccccc3c2)cc1,-3%,-11%,?,20,15µM*
CCSc1nc(N2CCCCC2)c2c(c1C#N)CCCC2,14%,22%,?,35,16µM*
